Laboratory results reported in PubChem BioAssay (Tox21).
Values without a mark were called inactive. Inconclusive results are not listed. A call without a number means that no potency is given here. Activity calls are given as the source filed them. Unless noted, calls come from the whole dose curve; as a rule, active = well fitted curve in the direction sought with a large enough effect in the repeat runs; inconclusive = weak or mixed curves; inactive = no such curve, though single readings can be large; an effect the other way counts as inactive or inconclusive.

Experiments:
[1] = A CellTox Green Cytotoxicity Assay to monitor cytotoxicity in HEK293 cells - 32 hour (AID 1224881); note: nearly all actives have a fitted effect of over 40% in size
Procedure, shortened: (§1)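 Seeding of HEK293 cells together with cytotoxicity dye preceded a 5 h incubation at 37 C/5% CO2. Test compounds in DMSO were then added and fluorescence monitored across 40 h.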

[2] = A CellTox Green Cytotoxicity Assay to monitor cytotoxicity in HepG2 cells - 0 hour (AID 1224882); note: nearly all actives have a fitted effect of over 35% in size
Procedure, shortened: (§2)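 Nonlytic assay: viable cells exclude the dye, so fluorescence scales with cell death. HepG2 at 600 cells/well, compounds added after 5 h, signal read across 40 h.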

[3] = A CellTox Green Cytotoxicity Assay to monitor cytotoxicity in HepG2 cells - 32 hour (AID 1224883); note: nearly all actives have a fitted effect of over 50% in size; note: potency is the fitted concentration of half-maximal effect
Procedure, shortened: as §2

[4] = A CellTox Green Cytotoxicity Assay to monitor cytotoxicity in HEK293 cells - 8 hour (AID 1224884); note: nearly all actives have a fitted effect of over 35% in size
Procedure, shortened: as §1

[5] = qHTS RealTime-Glo MT Cell Viability Assay in HepG2 cells - 16 hour (AID 1224885); note: nearly all actives have a fitted effect of over 50% in size
Procedure, shortened: (§3)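 Compound treatment began 5 h after plating HepG2 cells (600/well) with NanoLuc luciferase and prosubstrate. Plates stayed at 37 C for 40 h; luminescence was captured at six time points, 0 h through 40 h.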

[6] = qHTS RealTime-Glo MT Cell Viability Assay in HEK293 cells - 24 hour (AID 1224886); note: top concentration of the series differs between compounds; nearly all actives have a fitted effect of over 50% in size
Procedure, shortened: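 Quantitative high-throughput screen of the Tox21 10K library in HEK293: cells and RealTime-Glo reagents plated together, compound added at 5 h, luminescence monitored through 40 h at 37 C.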

[7] = qHTS RealTime-Glo MT Cell Viability Assay in HEK293 cells - 8 hour (AID 1224887); note: top concentration of the series differs between compounds; nearly all actives have a fitted effect of over 50% in size
Procedure, shortened: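 Tox21 screen in HEK293 using RealTime-Glo MT chemistry, with cells and reagent co-dispensed. Luminescence proportional to viable cell number was captured at intervals during 40 h compound exposure at 37 C.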

[8] = A CellTox Green Cytotoxicity Assay to monitor cytotoxicity in HEK293 cells - 16 hour (AID 1224888); note: nearly all actives have a fitted effect of over 35% in size
Procedure, shortened: as §1

[9] = qHTS RealTime-Glo MT Cell Viability Assay in HepG2 cells - 0 hour (AID 1224889); note: nearly all actives have a fitted effect of over 50% in size
Procedure, shortened: as §3

[10] = A CellTox Green Cytotoxicity Assay to monitor cytotoxicity in HepG2 cells - 8 hour (AID 1224890); note: nearly all actives have a fitted effect of over 45% in size
Procedure, shortened: as §2

[11] = qHTS assay to identify small molecule antagonists of the estrogen receptor alpha (ER-alpha) signaling pathway using the BG1 cell line in the presence of 0.1 nM 17-beta-estradiol - cell viability counter screen (AID 1259241); note: nearly all actives have a fitted effect of over 40% in size
Procedure, shortened: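 Cytotoxicity counter-screen: live-cell protease activity measured by fluorescence (30 min reagent step) in the same wells. Cells were VM7Luc4E2 with endogenous ER-alpha and ERE-driven luciferase, treated 22 hr at 37C alongside 0.1 nM 17beta-estradiol final.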

[12] = qHTS assay to identify small molecule antagonists of the androgen receptor (AR) signaling pathway using the MDA cell line in the presence of 0.5 nM R1881 - cell viability counter screen (AID 1259242); note: nearly all actives have a fitted effect of over 45% in size
Procedure, shortened: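 R1881 at 0.5 nM final stimulated MDA-kb2 cells during 16 hr compound treatment at 37C. Cytotoxicity read: CellTiter-Fluor fluorescence after 30 min.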

[13] = qHTS assay to identify small molecule phospholipidosis (PLD) inducers (AID 1259344; active = well fitted curve in the direction sought with a large enough effect; an effect the other way counts as inactive or inconclusive)
Procedure, shortened: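 HepG2 cells on collagen I, attached 4 h at 37 C, were co-treated with compound and LipidTOX Red dye for 24 h at 37 C, then fixed with paraformaldehyde plus Hoechst 33342 and imaged by high-content microscopy for phospholipid accumulation.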

[14] = qHTS assay to identify small molecule HDAC inhibitors (AID 1259364); note: potency is the fitted concentration of half-maximal effect;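 note: wild-type HCT-116 cells with endogenous class I/II HDAC activity; nearly all actives have a fitted effect of over 45% in size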
Procedure, shortened: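 Relative class I and II HDAC activity is taken from the luminogenic signal in HCT-116 cells, with compound exposure 2 hr and reagent development 30 min at room temperature.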

[15] = qHTS assay to identify small molecule HDAC inhibitors - cell viability counter screen (AID 1259365)
Procedure, shortened: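 CellTiter-Glo luminescence (30 min, room temperature) reported viability after a 2 h compound exposure at 37 C. Cells: wild-type HCT-116, 1,500 per well, seeded the night before.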

[16] = qHTS assay to identify small molecule agonists of the sonic hedgehog signaling (Shh) pathway - cell viability counter screen (AID 1259366); note: nearly all actives have a fitted effect of over 50% in size
Procedure, shortened: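 Cytotoxicity counter screen: CellTiter-Fluor reagent added after 23 h compound exposure, then 1 h at 37C and fluorescence read. Cells were 3T3 Gli1-Luc, seeded 2,000 per well and dosed 4 h post-plating.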

[17] = qHTS assay to identify small molecule antagonists of the sonic hedgehog signaling (Shh) pathway - cell viability counter screen (AID 1259367); note: nearly all actives have a fitted effect of over 55% in size
Procedure, shortened: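 NIH/3T3-derived Gli1-Luc reporter cells (2,000 per well) rested 4 hr at 37 C, then received DMSO compounds plus conditioned medium. After 23 hr of treatment, CellTiter-Fluor was added for 1 hr at 37C and fluorescence read.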

[18] = qHTS assay to identify small molecule agonists of the sonic hedgehog signaling (Shh) pathway (AID 1259368; calls by dose curve;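 note: NIH/3T3-derived 3T3Gli1-Luc cells carrying a stable Gli1-driven firefly luciferase reporter; series mostly up to about 92 µM; nearly all actives have a fitted effect of over 15% in size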)
Procedure, shortened: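 Mouse fibroblast (NIH/3T3) reporter cells with stably integrated Gli1-Luc were treated 24 hr with compound; firefly luciferase luminescence served as the read-out.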

[19] = target: Estrogen receptor (Homo sapiens) (UniProt P03372); experiment: qHTS assay to identify small molecule antagonists of the estrogen receptor alpha (ER-alpha) signaling pathway using the BG1 cell line in the presence of 0.1 nM 17-beta-estradiol (AID 1259244); note: nearly all actives have a fitted effect of over 50% in size
Procedure, shortened: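 VM7Luc4E2; 4xERE-luciferase; 0.1 nM E2 final; 22 h co-incubation, 37C; ONE-Glo luminescence after 30 min at room temperature.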

Estrogen receptor (Homo sapiens), sequence (P03372 whole entry, looked up): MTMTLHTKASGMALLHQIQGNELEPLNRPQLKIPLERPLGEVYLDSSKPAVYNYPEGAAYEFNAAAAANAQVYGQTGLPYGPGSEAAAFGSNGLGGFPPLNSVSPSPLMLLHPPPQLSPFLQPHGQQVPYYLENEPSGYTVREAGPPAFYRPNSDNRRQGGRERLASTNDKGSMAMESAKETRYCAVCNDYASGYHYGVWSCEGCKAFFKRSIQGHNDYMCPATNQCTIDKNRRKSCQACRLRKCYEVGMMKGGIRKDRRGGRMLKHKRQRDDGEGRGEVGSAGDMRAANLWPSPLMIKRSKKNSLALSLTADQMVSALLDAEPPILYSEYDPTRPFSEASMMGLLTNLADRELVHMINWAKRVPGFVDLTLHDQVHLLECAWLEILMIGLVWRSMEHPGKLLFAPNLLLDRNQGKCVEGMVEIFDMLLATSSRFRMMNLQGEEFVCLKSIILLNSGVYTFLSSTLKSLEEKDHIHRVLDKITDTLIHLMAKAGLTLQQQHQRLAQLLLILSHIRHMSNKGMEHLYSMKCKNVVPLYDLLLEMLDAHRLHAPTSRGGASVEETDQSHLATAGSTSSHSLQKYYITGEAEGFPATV

SMILES | Potency [1] | Potency [2] | Potency [3] | Potency [4] | Potency [5] | Potency [6] | Potency [7] | Potency [8] | Potency [9] | Potency [10] | Potency [11] | Potency [12] | Potency [13] | Potency [14] | outcome [15] | Potency [16] | Potency [17] | outcome [18] | Potency [19]
COc1ccc([C@@H]2Sc3ccccc3N(CCN(C)C)C(=O)[C@@H]2OC(C)=O)cc1 | inactive | inactive | inactive | inactive | inactive | inactive | inactive | inactive | inactive | inactive | inactive | inactive | inactive | inactive | inactive | inactive | inactive | inactive | 
Cc1ccc(C)o1 | inactive | inactive | inactive | inactive | inactive | inactive | inactive | inactive | inactive | inactive | inactive | inactive |  | inactive | inactive | inactive | inactive | inactive | 
O=C(/C=C/c1ccc(O)c(O)c1)O[C@@H]1C[C@](O)(C(=O)O)C[C@@H](O)[C@H]1O | inactive | inactive | inactive | inactive | inactive | inactive | inactive | inactive | inactive | inactive | inactive | inactive |  | inactive | inactive | inactive | inactive | inactive | 
CC[C@H](C)[C@H](N)C(=O)O | inactive | inactive | inactive | inactive | inactive | inactive | inactive | inactive | inactive | inactive | inactive | inactive | inactive | inactive | inactive | inactive |  | inactive | inactive
CCOC(=O)C1=NN(c2ccccc2)C(=O)C1 | inactive | inactive | inactive | inactive | inactive | inactive | inactive |  | inactive | inactive | inactive | inactive |  | inactive |  | inactive | inactive | inactive | inactive
CCN(CC)CCNC(C(=O)OCCC(C)C)c1ccccc1 (centres undefined) | inactive | inactive | inactive | inactive | inactive | inactive |  | inactive | inactive | inactive | inactive | inactive | inactive | inactive | inactive | inactive | inactive | inactive | inactive
CC(C(=O)O)c1ccc(-c2ccccc2)c(F)c1 (centres undefined) | inactive | inactive | 54.9 µM (active) | inactive | inactive | inactive | inactive |  | inactive |  |  | inactive | inactive | 43.3 µM (active) |  | inactive | inactive | inactive | inactive
